Source: PubChem BioAssay (NCATS)
Records with an inconclusive call do not appear. Where a call stands in place of a potency, no number is given. Calls of active or inactive are those of the source. Calls come from the whole dose curve; as a rule, active = well fitted inhibition curve with a large enough effect; inconclusive = small, poorly fitted or top-dose-only effect; inactive = flat fitted curve, though single readings scatter.

Each molecule was assayed on MCC-13 (assay: qHTS assay to identify novel small-molecules to repurpose for Merkel cell carcinoma treatment (AID 1296009; note: nearly all actives have a fitted effect of over 60% in size)). Conditions: MCC and control cell lines, CellTiter-Glo viability, 72 h; series mostly up to 46 µM.
Procedure, shortened: (§1)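 Cells exposed to NPC (8-point) and MIPE (11-point) compound dilutions for 72 hr at 37 degree celsius; viability read by CellTiter-Glo luminescence, normalized to no-cell and DMSO in-plate controls.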
Potency is the fitted concentration of half-maximal effect.

SMILES | Potency
C[C@H]1COc2c(N3CCN(C)CC3)c(F)cc3c(=O)c(C(=O)O)cn1c23 | inactive
COc1cc(C)c(Sc2cnc(NC(=O)c3ccc(CNC(C)C(C)(C)C)cc3)s2)cc1C(=O)N1CCN(C(C)=O)CC1 (configuration not stated) | inactive
C#C[C@]1(O)CC[C@@H]2[C@@H]3CCc4cc(O)ccc4[C@H]3CC[C@@]21C | inactive
COc1cccc2c1C(=O)c1c(O)c3c(c(O)c1C2=O)C[C@@](O)(C(=O)CO)C[C@@H]3O[C@H]1C[C@H](N)[C@H](OC2CCCCO2)[C@H](C)O1 (some centres not stated) | 5.26 µM (active)
Cc1nc(NC(=O)N2CCC[C@@H]2C(N)=O)sc1-c1ccnc(C(C)(C)C(F)(F)F)c1 | inactive
CC(O)(C#Cc1ccc2c(c1)N(c1nc(N)ncc1Cl)CC2)c1nccs1 (configuration not stated) | inactive
CN(C)c1ccc2cc(C(=O)N[C@@H](CCCN=C(N)CCl)C(=O)NCc3ccccc3)ccc2c1 | inactive
COC[C@H](NC(=O)c1cnc(C)s1)C(=O)N[C@@H](COC)C(=O)N[C@@H](Cc1ccccc1)C(=O)[C@@]1(C)CO1 | 0.526 µM (active)
C#Cc1cccc(Nc2ncnc3cc(OCCOC)c(OCCO)cc23)c1 | inactive
NS(=O)(=O)OC[C@@H]1C[C@@H](n2ccc3c(N[C@H]4CCc5ccccc54)ncnc32)C[C@H]1O | 5.9 µM (active)
Cc1cc(Nc2ncc3c(n2)N(C)C(=O)N(c2cc(NC(=O)c4cccc(C(F)(F)F)c4)ccc2C)C3)n(C)n1 | 2.09 µM (active)
O=S(=O)(O)CCSSCCS(=O)(=O)O | inactive
N#CC(=Cc1ccc(O)c(O)c1)C(=O)NCc1ccccc1 | inactive
c1cc(N[C@@H]2CCNC2)nc(-c2cnc3ccc(-c4cn[nH]c4)cn23)c1 | inactive
CC(=O)ON=C1C(c2c(O)[nH]c3cc(Br)ccc23)=Nc2ccccc21 | inactive
Cn1cc(-c2ccc3ncc(Cc4ccc5ncccc5c4)n3n2)cn1 | inactive
C[C@]12CCC(=O)C=C1[C@@H]1CC1[C@H]1[C@H]3[C@@H]4C[C@H]4[C@@]4(CCC(=O)O4)[C@@]3(C)CC[C@H]12 (some centres not stated) | inactive
CN1CCc2c(c3ccccc3n2Cc2ccc(C(=O)NO)cc2)C1 | inactive
OCCNC1CCCc2c1[nH]c1ccc(-c3ccccc3)cc21 (configuration not stated) | inactive
Cn1cc(-c2cnn3c(N)c(Br)c([C@H]4CCCNC4)nc23)cn1 | inactive
CC(C)(O)CC[C@@H](O)[C@](C)(O)[C@H]1CC[C@@]2(O)C3=CC(=O)[C@@H]4C[C@@H](O)[C@@H](O)C[C@]4(C)[C@@H]3CC[C@]12C | inactive
C[C@@H](Cc1cc2c(c(C(N)=O)c1)N(CCCO)CC2)NCCOc1ccccc1OCC(F)(F)F | inactive
Cc1noc(-c2ccc(CSCCC(=O)O)cc2)c1NC(=O)OC(C)c1ccccc1Cl (configuration not stated) | inactive

What follows are molecules tested on MCC-26 in the same assay as above. Conditions: MCC and control cell lines, CellTiter-Glo viability, 72 h; series mostly up to 46 µM.
Procedure, shortened: as §1

SMILES | Potency
C[C@H]1COc2c(N3CCN(C)CC3)c(F)cc3c(=O)c(C(=O)O)cn1c23 | inactive
C#C[C@]1(O)CC[C@@H]2[C@@H]3CCc4cc(O)ccc4[C@H]3CC[C@@]21C | inactive
C#CCC(Cc1cnc2nc(N)nc(N)c2n1)c1ccc(C(=O)N[C@@H](CCC(=O)O)C(=O)O)cc1 (some centres not stated) | inactive
COc1cccc2c1C(=O)c1c(O)c3c(c(O)c1C2=O)C[C@@](O)(C(=O)CO)C[C@@H]3O[C@H]1C[C@H](N)[C@H](OC2CCCCO2)[C@H](C)O1 (some centres not stated) | 3.72 µM (active)
Cc1nc(NC(=O)N2CCC[C@@H]2C(N)=O)sc1-c1ccnc(C(C)(C)C(F)(F)F)c1 | inactive
CC(O)(C#Cc1ccc2c(c1)N(c1nc(N)ncc1Cl)CC2)c1nccs1 (configuration not stated) | inactive
CN(C)c1ccc2cc(C(=O)N[C@@H](CCCN=C(N)CCl)C(=O)NCc3ccccc3)ccc2c1 | inactive
CC1=C(C(=O)Nc2cc3cn[nH]c3cc2F)C(c2ccc(Cl)cc2F)N=C(c2ccnc(Cl)c2)N1 (configuration not stated) | inactive
C#Cc1cccc(Nc2ncnc3cc(OCCOC)c(OCCO)cc23)c1 | inactive
NS(=O)(=O)OC[C@@H]1C[C@@H](n2ccc3c(N[C@H]4CCc5ccccc54)ncnc32)C[C@H]1O | 2.09 µM (active)
COc1cc2ncnc(Nc3cccc(Br)c3)c2cc1OC | inactive
Cc1cncc2cccc(S(=O)(=O)N3CCCN(C(=O)CN)C[C@@H]3C)c12 | inactive
Cc1cc(Nc2ncc3c(n2)N(C)C(=O)N(c2cc(NC(=O)c4cccc(C(F)(F)F)c4)ccc2C)C3)n(C)n1 | 1.18 µM (active)
CC(=O)NCC(=O)N1[C@H]2CC[C@H]1c1cc(Nc3ncc(C(F)(F)F)c(NC4CCC4)n3)ccc12 | 3.72 µM (active)
O=S(=O)(O)CCSSCCS(=O)(=O)O | inactive
N#CC(=Cc1ccc(O)c(O)c1)C(=O)NCc1ccccc1 | inactive
c1cc(N[C@@H]2CCNC2)nc(-c2cnc3ccc(-c4cn[nH]c4)cn23)c1 | inactive
CC(=O)ON=C1C(c2c(O)[nH]c3cc(Br)ccc23)=Nc2ccccc21 | inactive
Cn1cc(-c2ccc3ncc(Cc4ccc5ncccc5c4)n3n2)cn1 | inactive
C[C@]12CCC(=O)C=C1[C@@H]1CC1[C@H]1[C@H]3[C@@H]4C[C@H]4[C@@]4(CCC(=O)O4)[C@@]3(C)CC[C@H]12 (some centres not stated) | inactive
CN1CCc2c(c3ccccc3n2Cc2ccc(C(=O)NO)cc2)C1 | inactive
OCCNC1CCCc2c1[nH]c1ccc(-c3ccccc3)cc21 (configuration not stated) | inactive
Cn1cc(-c2cnn3c(N)c(Br)c([C@H]4CCCNC4)nc23)cn1 | inactive
CC(C)(O)CC[C@@H](O)[C@](C)(O)[C@H]1CC[C@@]2(O)C3=CC(=O)[C@@H]4C[C@@H](O)[C@@H](O)C[C@]4(C)[C@@H]3CC[C@]12C | inactive
C[C@@H](Cc1cc2c(c(C(N)=O)c1)N(CCCO)CC2)NCCOc1ccccc1OCC(F)(F)F | inactive
Cc1noc(-c2ccc(CSCCC(=O)O)cc2)c1NC(=O)OC(C)c1ccccc1Cl (configuration not stated) | inactive
FC(F)(F)c1ccc(Nc2nc3ccc(Oc4ccnc(-c5ncc(C(F)(F)F)[nH]5)c4)cc3[nH]2)cc1 | inactive
CN(C)CCN1C(=O)c2cccc3cc(N)cc(c23)C1=O | inactive
O=C(Nc1nnc(-c2ccco2)o1)c1cc(-c2ccccc2)nc2ccccc12 | inactive
